The results in this text go back to PubChem BioAssay (Tox21).

A short description of experiment [1]: qHTS assay to identify small molecule agonists of the estrogen receptor alpha (ER-alpha) signaling pathway in the presence of an antagonist - cell viability counter screen (AID 1259386).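 Further: cells exposed to compounds for 22 h at 37 °C before the viability read; nearly all actives have a fitted effect of over 30% in size.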 Further: potency means the concentration at half of the fitted maximal effect. On activity change, negative = cytotoxicity: series mostly up to about 92 µM. The method, boiled down: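 Cytotoxicity was measured in parallel with the ERE-luciferase agonist screen, in the same wells. The cells were VM7Luc4E2, which endogenously express ER-alpha, and treatment was with compounds plus 10.0nM ICI-182,780 for 22hr.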

A short description of experiment [2]: qHTS assay to identify small molecule antagonists of the progesterone receptor (PR) signaling pathway - cell viability counter screen (AID 1346798). Further: nearly all actives have a fitted effect of over 50% in size. Further: potency means the concentration at half of the fitted maximal effect. On activity change, negative = cytotoxicity: series mostly up to about 92 µM. The procedure, abridged:
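CellTiter-Glo luminescence; PR-UAS-bla HEK293T, 3,000 cells/well; compound + R5020, 16 hr, 37C/5% CO2; 30 min RT before read.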

The nature of experiment [3]: qHTS assay to identify small molecule antagonists of the TGF-beta/Smad signaling pathway - cell viability counter screen (AID 1346824). Further: nearly all actives have a fitted effect of over 50% in size. Further: potency means the concentration at half of the fitted maximal effect. The procedure, abridged: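 SBE-bla HEK 293T cells, incubated overnight, then compound plus 0.25 ng/mL TGF-beta1 (stock added) for 5 hr at 37 C. Viability was read in the same wells by CellTiter-Glo luminescence after 30 min at room temperature.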

Experiment [4] can be described thus: Human pregnane X receptor (PXR) small molecule agonists, qHTS cell viability counter screen (AID 1346977). Further: nearly all actives have a fitted effect of over 50% in size. Further: potency means the concentration at half of the fitted maximal effect. The method, boiled down:
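Viability counter screen: CellTiter-Fluor signal in PXR-Luc HepG2 cells, 24hr compound exposure, 37C, 5% CO2.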

Experiment [5] in a line: Caspase-3/7 induction in CHO-K1 cells by small molecules, qHTS cell viability counter screen (AID 1346979). Further: nearly all actives have a fitted effect of over 35% in size. Further: potency means the concentration at half of the fitted maximal effect. The procedure, abridged: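 Viability readout by fluorescence (CellTiter-Fluor) on wild-type CHO-K1 cells exposed for 16hr at 37C and 5% CO2 to compounds delivered in DMSO; reagent incubated 1hr before reading.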
A short description of experiment [6]: Caspase-3/7 induction in CHO-K1 cells by small molecules, qHTS assay (AID 1346980). Further: nearly all actives have a fitted effect of over 15% in size. The method, boiled down: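 Wild-type CHO-K1 cells exposed to compounds for 17hr at 37 C, 5% CO2. Caspase-3/7 activity then measured by Caspase-Glo 3/7 luminescence after 30min at room temperature.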
Experiment [7] can be described thus: Caspase-3/7 induction in HepG2 cells by small molecules, qHTS cell viability counter screen (AID 1346981). Further: nearly all actives have a fitted effect of over 30% in size. Further: potency means the concentration at half of the fitted maximal effect. On activity change, negative = cytotoxicity: series mostly up to about 92 µM. The procedure, abridged:
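Cell viability is measured as a cytotoxicity counter screen alongside the Caspase-Glo 3/7 readout in identical wells. Wild-type HepG2 cells are treated with test compounds for 16 hr at 37 C before CellTiter-Fluor addition and a 1-hr incubation.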

The target of experiment [8] is Nuclear receptor subfamily 1 group I member 2 (Homo sapiens) (UniProt O75469). Put plainly: Human pregnane X receptor (PXR) small molecule agonists, qHTS assay (AID 1346982). Further: nearly all actives have a fitted effect of over 35% in size. Further: potency means the concentration at half of the fitted maximal effect. The procedure, abridged: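 Cells: HepG2 stably carrying PXR-Luc. Medium held 5% charcoal-stripped FBS. Compounds in DMSO added after 5 hr plating, incubated 24 hr, then luminescence quantified with ONE-Glo.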

Experiment [9] deals with Nuclear receptor subfamily 1 group I member 2 (Rattus norvegicus) (UniProt Q9R1A7). Nature of the experiment: Rat pregnane X receptor (rPXR) activation by small molecules, qHTS assay (AID 1346983). Further: nearly all actives have a fitted effect of over 20% in size. Further: potency means the concentration at half of the fitted maximal effect. To be noted: rPXR luciferase reporter cells, One-Glo luminescence, 24 h; max activation: stronger effect = higher value. The method, boiled down: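 Cell-based rPXR activation assay: rPXR cells, 2,000 per well, rested 5hr at 37 C, then exposed to compounds in DMSO for 24 hr at 37 C. Luciferase activity read by One-Glo luminescence after 30 min at room temperature.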

Experiment [10] deals with Nuclear receptor subfamily 1 group I member 2 (Homo sapiens) (UniProt O75469). Nature of the experiment: Human pregnane X receptor (PXR) activation by small molecules, qHTS assay (AID 1346985). Further: nearly all actives have a fitted effect of over 40% in size. Further: potency means the concentration at half of the fitted maximal effect. The method, boiled down: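 DPX-2 cells (HepG2 co-transfected with a PXR response element and a CYP3A4-promoter luciferase construct) were seeded at 2,000 per well, rested 5 hr at 37C, then exposed to DMSO-dissolved compounds for 24 hr. Activation was read as luciferase luminescence.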

In experiment [11] the target is Cytochrome P450 2D6 (Homo sapiens) (UniProt P10635). Nature of the experiment: Cytochrome P450 Family 2 Subfamily D Member 6 (CYP2D6) small molecule antagonists: luciferase reporter qHTS assay (AID 1671196). Further: nearly all actives have a fitted effect of over 50% in size. Further: potency means the concentration at half of the fitted maximal effect. On activity change, negative = inhibition: series mostly up to about 120 µM. The procedure, abridged:
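Enzyme and proluciferin substrate were first combined with test chemical for 10 min at room temperature. Adding NADPH regeneration solution started a 1 h reaction, stopped with luciferin detection reagent and read by luminescence 20 min later.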

Experiment [12] addresses Progesterone receptor (Homo sapiens) (UniProt P06401). Nature of the experiment: qHTS assay to identify small molecule antagonists of the progesterone receptor (PR) signaling pathway (AID 1346795; active means well fitted inhibition curve with a large enough effect in the signal ratio in the repeat runs, not every such curve was filed as active; the % refers to the signal ratio; further: potency means the concentration at half of the fitted maximal effect). The method, boiled down: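 Fluorescence intensity measured 2 hr after adding beta-lactamase FRET substrate to PR-UAS-bla HEK293T cells that had been co-treated 16 hr with compound and 1 nM R5020 (final concentration) in 2% charcoal-stripped FBS.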

Experiment [13] can be described thus: qHTS assay to identify small molecule agonists of the TGF-beta/Smad signaling pathway - cell viability counter screen (AID 1346829). Further: top concentration of the series differs between compounds; nearly all actives have a fitted effect of over 45% in size. The procedure, abridged: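 Same-well cytotoxicity: CellTiter-Glo added after the 2 hr room-temperature beta-lactamase substrate step, luminescence measured 30 min later; cells had 5 hr of compound at 37 C.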
Experiment [14] is described as follows: qHTS assay to identify small molecule agonists of the TGF-beta/Smad signaling pathway (AID 1346859; active means well fitted activation curve with a large enough effect in the signal ratio in the repeat runs, not every such curve was filed as active; the % refers to the signal ratio; further: series mostly up to about 77 µM). The procedure, abridged:
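After overnight seeding, SBE-bla HEK 293T cells are dosed with compounds in DMSO and kept 5 hr at 37 C, 5% CO2. LiveBLAzer-type FRET substrate is then applied for 2 hr at room temperature.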

Experiment [15] has as its target Thyrotropin-releasing hormone receptor (Homo sapiens) (UniProt P34981). Put plainly: qHTS assay to identify small molecule antagonists of the thyrotropin-releasing hormone receptor (TRHR) signaling pathway (AID 1346877; active means well fitted inhibition curve with a large enough effect in the repeat runs, not every such curve was filed as active; further: series mostly up to about 51 µM). The procedure, abridged: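 Antagonism is measured as suppression of the calcium response to 1 nM TRH in TRHR-HEK293 cells that have been dye-loaded for 2 h at 37 °C after overnight plating. Each compound is tested at 15 concentrations in triplicate.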

Experiment [16] has the same target. Nature of the experiment: qHTS assay to identify small molecule agonists of the thyrotropin-releasing hormone receptor (TRHR) signaling pathway (AID 1346891; calls by dose curve;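 further: HEK293 cells expressing TRHR with calcium dye readout; series mostly up to about 58 µM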). The procedure, abridged: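 Compounds were tested as agonists at 15 concentrations, in triplicate, on TRHR-Hek293 cells; calcium-sensitive dye fluorescence was recorded for 3 min following addition.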
Experiment [17] is described as follows: Caspase-3/7 induction in HepG2 cells by small molecules, qHTS assay (AID 1346978). Further: nearly all actives have a fitted effect of over 15% in size. The method, boiled down:
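Wild-type HepG2 cells, 2,000/well, settled 5 hr at 37 C and 5% CO2, then compound-treated for 17 hr; caspase-3/7 activity read by luminescent Caspase-Glo 3/7 after 30 min at room temperature.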

Experiment [18] is described as follows: qHTS assay to identify small molecule agonists of the progesterone receptor (PR) signaling pathway - cell viability counter screen (AID 1346799; calls by dose curve; further: nearly all actives have a fitted effect of over 45% in size). The method, boiled down: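 In parallel with the beta-lactamase readout, cytotoxicity toward PR-UAS-bla HEK293T cells was measured by CellTiter-Glo luminescence following 16 hr compound incubation in 2% charcoal-stripped FBS medium.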

Experiment [19] concerns the target Nuclear receptor subfamily 1 group I member 2 (Homo sapiens) (UniProt O75469). Nature of the experiment: CYP3A4 induction through human pregnane X receptor (PXR) by small molecules, qHTS assay (AID 1346984). Further: nearly all actives have a fitted effect of over 40% in size. The method, boiled down: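 Quantitative HTS in DPX-2 cells, i.e. HepG2 transfected with PXR response element and CYP3A4-promoter luciferase. Compounds in DMSO incubated 24hr at 37C; then P450-Glo CYP3A4 substrate, 3uM final, 3hr; One-Glo luminescence.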

Experiment [20] deals with Progesterone receptor (Homo sapiens) (UniProt P06401). Put plainly: qHTS assay to identify small molecule agonists of the progesterone receptor (PR) signaling pathway (AID 1346784; calls by dose curve; further: nearly all actives have a fitted effect of over 30% in size). The method, boiled down:
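Fluorescence from LiveBLAzer B/G FRET substrate cleavage (2 hr, RT) reported PR activation in PR-UAS-bla HEK 293T cells treated 16 hr at 37C/5% CO2 with compounds; medium contained 2% charcoal-stripped FBS.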

A number with no mark means an inactive call. Records with an inconclusive call do not appear. Activity calls are given as the source filed them. Unless noted, the call rests on the fitted dose curve; in most records, active means well fitted curve in the direction sought with a large enough effect in the repeat runs; inconclusive means weak or mixed curves; inactive means no such curve, though single readings can be large; an effect the other way counts as inactive or inconclusive.
On the % scale 0 is the no-effect control and ±100 the full control effect.

Chain of Thyrotropin-releasing hormone receptor (Homo sapiens) (P34981 whole entry, looked up): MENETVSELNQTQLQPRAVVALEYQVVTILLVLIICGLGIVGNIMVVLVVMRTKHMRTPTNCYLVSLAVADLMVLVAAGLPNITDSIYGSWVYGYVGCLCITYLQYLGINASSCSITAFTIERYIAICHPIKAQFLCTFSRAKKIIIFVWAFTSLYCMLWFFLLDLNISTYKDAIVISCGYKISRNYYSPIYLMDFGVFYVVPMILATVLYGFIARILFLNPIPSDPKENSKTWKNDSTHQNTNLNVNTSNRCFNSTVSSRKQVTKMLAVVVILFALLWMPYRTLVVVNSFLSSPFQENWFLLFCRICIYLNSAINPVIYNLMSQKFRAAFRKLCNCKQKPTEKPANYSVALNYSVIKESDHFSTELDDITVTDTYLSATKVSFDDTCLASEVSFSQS
Chain of Progesterone receptor (Homo sapiens) (P06401 whole entry, looked up): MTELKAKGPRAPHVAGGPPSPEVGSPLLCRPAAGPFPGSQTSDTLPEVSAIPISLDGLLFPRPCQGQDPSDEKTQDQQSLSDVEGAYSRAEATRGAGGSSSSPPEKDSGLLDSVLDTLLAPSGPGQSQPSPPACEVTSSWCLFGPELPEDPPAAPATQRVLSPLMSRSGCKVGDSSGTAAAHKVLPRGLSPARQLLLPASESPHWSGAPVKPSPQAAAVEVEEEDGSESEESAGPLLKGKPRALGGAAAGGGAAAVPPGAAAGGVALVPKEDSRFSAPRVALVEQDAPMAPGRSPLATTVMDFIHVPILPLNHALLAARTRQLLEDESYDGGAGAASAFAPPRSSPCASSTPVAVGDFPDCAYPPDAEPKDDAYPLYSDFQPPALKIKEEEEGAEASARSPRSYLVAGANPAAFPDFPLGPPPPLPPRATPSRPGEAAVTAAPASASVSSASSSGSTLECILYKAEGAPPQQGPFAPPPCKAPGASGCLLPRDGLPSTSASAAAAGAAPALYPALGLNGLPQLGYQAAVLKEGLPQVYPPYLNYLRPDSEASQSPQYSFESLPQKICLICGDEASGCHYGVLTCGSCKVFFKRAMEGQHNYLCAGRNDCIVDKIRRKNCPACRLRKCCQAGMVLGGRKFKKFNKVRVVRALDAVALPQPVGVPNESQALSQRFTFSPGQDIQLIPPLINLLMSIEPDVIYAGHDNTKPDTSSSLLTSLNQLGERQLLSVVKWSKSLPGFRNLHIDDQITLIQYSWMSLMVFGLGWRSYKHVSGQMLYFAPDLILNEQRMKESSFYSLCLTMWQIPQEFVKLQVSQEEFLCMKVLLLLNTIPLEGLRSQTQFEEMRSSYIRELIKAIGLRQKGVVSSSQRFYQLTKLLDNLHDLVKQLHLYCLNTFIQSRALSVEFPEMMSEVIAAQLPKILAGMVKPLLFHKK
Chain of Cytochrome P450 2D6 (Homo sapiens) (P10635 whole entry, looked up): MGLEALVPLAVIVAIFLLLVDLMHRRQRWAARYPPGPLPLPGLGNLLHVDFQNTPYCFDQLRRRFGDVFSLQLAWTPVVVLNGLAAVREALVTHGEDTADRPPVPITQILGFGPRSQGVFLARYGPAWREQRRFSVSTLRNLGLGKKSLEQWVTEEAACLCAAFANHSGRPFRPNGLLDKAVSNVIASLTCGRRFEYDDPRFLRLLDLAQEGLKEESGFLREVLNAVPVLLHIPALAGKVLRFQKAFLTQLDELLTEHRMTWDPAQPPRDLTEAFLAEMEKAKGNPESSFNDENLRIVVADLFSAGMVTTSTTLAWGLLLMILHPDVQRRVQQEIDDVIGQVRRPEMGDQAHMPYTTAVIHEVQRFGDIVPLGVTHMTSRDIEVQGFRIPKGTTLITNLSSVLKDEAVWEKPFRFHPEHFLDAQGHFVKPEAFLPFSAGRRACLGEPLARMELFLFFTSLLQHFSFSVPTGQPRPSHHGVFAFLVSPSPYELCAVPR
Chain of Nuclear receptor subfamily 1 group I member 2 (Rattus norvegicus) (Q9R1A7 whole entry, looked up): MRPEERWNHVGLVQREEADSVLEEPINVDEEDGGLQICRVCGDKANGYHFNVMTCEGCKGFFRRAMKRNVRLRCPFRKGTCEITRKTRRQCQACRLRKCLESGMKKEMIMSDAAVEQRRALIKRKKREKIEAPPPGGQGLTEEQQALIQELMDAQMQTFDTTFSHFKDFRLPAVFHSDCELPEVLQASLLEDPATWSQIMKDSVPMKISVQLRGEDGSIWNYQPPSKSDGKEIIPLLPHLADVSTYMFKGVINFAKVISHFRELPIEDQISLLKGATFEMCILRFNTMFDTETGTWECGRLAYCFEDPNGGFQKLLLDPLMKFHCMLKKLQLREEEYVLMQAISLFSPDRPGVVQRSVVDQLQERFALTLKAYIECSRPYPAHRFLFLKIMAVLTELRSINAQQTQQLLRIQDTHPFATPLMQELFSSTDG
Chain of Nuclear receptor subfamily 1 group I member 2 (Homo sapiens) (O75469 whole entry, looked up): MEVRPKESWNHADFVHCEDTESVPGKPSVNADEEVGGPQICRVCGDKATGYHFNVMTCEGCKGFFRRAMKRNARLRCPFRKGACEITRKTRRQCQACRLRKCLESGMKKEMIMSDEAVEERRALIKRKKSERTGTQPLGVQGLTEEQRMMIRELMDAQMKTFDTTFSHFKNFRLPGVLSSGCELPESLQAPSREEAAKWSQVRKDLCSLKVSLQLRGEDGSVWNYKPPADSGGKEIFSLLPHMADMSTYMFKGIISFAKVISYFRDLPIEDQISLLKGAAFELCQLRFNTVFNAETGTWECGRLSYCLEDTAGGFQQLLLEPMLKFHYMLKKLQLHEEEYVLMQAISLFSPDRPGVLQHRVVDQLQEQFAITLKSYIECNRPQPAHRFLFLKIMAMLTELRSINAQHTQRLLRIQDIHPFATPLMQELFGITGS

`Cc1cccc(C)c1OCC(=O)N[C@@H](Cc1ccccc1)[C@@H](O)C[C@H](Cc1ccccc1)NC(=O)[C@H](C(C)C)N1CCCNC1=O`: the Potency in [1] is 29.8 µM (active); in experiment [2], 29.8 µM (active); in experiment [4], 29.8 µM (active); in [5] it was 26.6 µM (active); in experiment [7], 26.6 µM (active); in experiment [8] it was 29.8 µM (active). For the same molecule, the Potency was 11.2 µM (active) in experiment [9], 3.98 µM (active) in [10] and 15.5 µM (active) in experiment [11]. The Potency result in [3] and in experiment [6] was “inactive” each time.
Regarding `CCC(C)O` (centres undefined), the Potency entry in experiment [1], in experiment [12], in experiment [2], in [3], in experiment [14] and in experiment [16] was “inactive” throughout. For the same molecule, the Potency entry in [4], in experiment [17], in [5], in experiment [6] and in [7] was “inactive” each time. Besides, the molecule was classed as inactive in experiment [13] and in experiment [15].
Turning to `CC/C=C\CCOC(=O)CC`, the Potency result in experiment [1], in [2], in experiment [18], in experiment [3], in experiment [14] and in experiment [16] was “inactive” each time. For the same molecule, the Potency result in [4], in experiment [5], in [6], in experiment [7], in [8] and in experiment [11] was “inactive” throughout. Moreover, the molecule was called inactive in experiment [13] and in experiment [15].
As for `Cc1[nH]c(C)c(Cl)c(=O)c1Cl`, the activity change, negative = cytotoxicity in experiment [1] is -1.35% [at 19 µM]; in experiment [2], 10.6% [at 18.9 µM]; in experiment [18], 5.96% [at 19 µM]; in experiment [13], 5.04% [at 15.8 µM]; in experiment [4], 6.66% [at 19 µM]; in [5], 1.93% [at 19 µM]. Also, the activity change, negative = cytotoxicity in [7] was -0.581% [at 19 µM]. Besides, the values for the activity change, negative = inhibition in experiment [12] and in experiment [11] were 4.44% [at 18.9 µM] and -9.89% [at 23.6 µM], respectively. Further, the viability change, negative = cytotoxic in experiment [3] was 5.33% [at 15.8 µM]. The activation was 0.225% [at 15.8 µM] in [14], -1.18% [at 11.8 µM] in [16] and -7.31% [at 19 µM] in experiment [8]. In experiment [15], the activity, negative = inhibition was 2.83% [at 10.5 µM]. Moreover, in experiment [6], the caspase-3/7 activation was -0.964% [at 19 µM]. Besides, in experiment [9], the max activation is -3.17%. Besides, the Potency result in experiment [19] and in experiment [10] was “inactive” each time.
`CC(=O)c1cccc([N+](=O)[O-])c1`: the Potency result in experiment [1], in experiment [12], in experiment [2], in experiment [18], in [3] and in [14] was “inactive” each time. The Potency entry in experiment [16], in experiment [17] and in experiment [7] was “inactive” in each case. Besides, in experiment [15], the result was inactive.
Take `CCCCCCCCCc1ccc(OCCOCCO)cc1`: the Potency is 22.8 µM (active) in experiment [1]; 12.8 µM (active) in experiment [12]; 18.3 µM (active) in [3]; 5.74 µM (active) in [4]; 18.1 µM (active) in [5]; 20.4 µM (active) in [7]. The Potency was 6.44 µM (active) in [8] and 23.6 µM (active) in experiment [11]. The Potency result in [14], in experiment [16], in [6], in experiment [19] and in experiment [10] was “inactive” in each case. Moreover, in [15], the molecule was called inactive. Besides, in experiment [9], the max activation was -12.1%.
In the case of `O=C1OC(CN2CCOCC2)CN1/N=C/c1ccc([N+](=O)[O-])o1` (centres undefined), the Potency entry in experiment [20], in experiment [12], in experiment [2], in [18], in [3] and in experiment [14] was “inactive” in each case. Moreover, the Potency result in experiment [17], in [6], in experiment [8], in experiment [19] and in experiment [10] was “inactive” throughout. For the same molecule, in [9], the max activation was -7.02%. Further, the Potency in experiment [11] is 38.9 µM (active).
For the molecule `COc1ccc(C(=O)Nc2nc3ccccc3c(NCc3ccccc3)c2C#N)cc1`, the Potency result in experiment [20], in experiment [12], in experiment [2], in experiment [18], in [3] and in [4] was “inactive” throughout. Further, the Potency entry in experiment [17], in experiment [6] and in [11] was “inactive” each time. The molecule was called inactive in experiment [13].
